{"source": "PubChem BioAssay (NCATS)", "note": "Records with an inconclusive call do not appear. Activity calls are given as the source filed them. Calls come from the whole dose curve; as a rule, active = well fitted inhibition curve with a large enough effect; inconclusive = small, poorly fitted or top-dose-only effect, or effect the other way; inactive = flat fitted curve, though single readings scatter."}
{"molecular_target": "ATP-dependent 6-phosphofructokinase (Trypanosoma brucei brucei) (UniProt O15648)", "sequence (O15648 whole entry, looked up)": "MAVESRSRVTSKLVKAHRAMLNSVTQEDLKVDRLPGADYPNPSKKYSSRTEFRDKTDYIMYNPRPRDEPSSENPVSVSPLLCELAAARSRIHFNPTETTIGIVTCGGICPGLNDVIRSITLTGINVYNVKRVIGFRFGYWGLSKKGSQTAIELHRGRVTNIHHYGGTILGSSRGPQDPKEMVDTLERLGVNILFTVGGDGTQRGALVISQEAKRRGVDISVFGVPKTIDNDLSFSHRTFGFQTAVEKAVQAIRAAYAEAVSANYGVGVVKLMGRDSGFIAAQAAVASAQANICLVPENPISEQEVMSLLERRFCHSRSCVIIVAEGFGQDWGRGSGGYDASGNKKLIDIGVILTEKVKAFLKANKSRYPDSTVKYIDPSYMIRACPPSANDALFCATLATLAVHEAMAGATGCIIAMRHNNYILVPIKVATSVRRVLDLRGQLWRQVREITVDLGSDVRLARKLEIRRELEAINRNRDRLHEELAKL", "test": "qHTS Assay to Find Inhibitors of T. brucei phosphofructokinase: hit validation (AID 492961)", "conditions": "T. brucei PFK, ADP-Glo luminescence; series mostly up to 51.4 µM", "outline": "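Luminescence from ADP-Glo reports ADP generated as T. brucei PFK (1.25 nM) phosphorylates 0.5 mM fructose-6-phosphate using 0.1 mM ATP. Reactions ran 45 min at room temperature, pH 8.0.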"}
{"smiles": "CN1CCC[C@@H]1c1cccnc1", "outcome": "inactive"}
{"smiles": "CC(O)(P(=O)(O)O)P(=O)(O)O", "outcome": "inactive"}
{"smiles": "CN(C(=O)CN(CCO)CC(=O)N(C)C(C)(C)Cc1ccccc1)C(C)(C)Cc1ccccc1", "outcome": "inactive"}
{"smiles": "CCCCOc1cc(C(=O)NCCN(CC)CC)c2ccccc2n1", "outcome": "inactive"}
{"smiles": "Cc1c(C)n(CCN(C)C)c2ccc(C(=O)OCCN(C)C)cc12", "outcome": "inactive"}
{"smiles": "CC(C)(C)CC(C)(C)c1ccc(O)c(Cc2ccc(Cl)cc2Cl)c1", "outcome": "inactive"}
{"smiles": "CCN1CCC[C@H]1CNC(=O)c1c(OC)ccc(Br)c1OC", "outcome": "inactive"}
{"smiles": "CCCCCCCCCCCCCCCCOP(=O)([O-])OCC[N+](C)(C)C", "outcome": "inactive"}
{"smiles": "CC(C)N=C(N)/N=C(\\N)Nc1ccc(Cl)cc1", "outcome": "inactive"}
{"smiles": "CCCCCCCCCCCCCCCCCC(=O)OCC(O)CO", "note": "(centres undefined)", "outcome": "inactive"}
{"smiles": "O=C(O)CNC(=O)c1ccccc1", "outcome": "inactive"}
{"smiles": "Nc1ccc(C(=O)O)cc1", "outcome": "inactive"}
{"smiles": "c1ccc(OCc2ccc(CCCN3CCOCC3)cc2)cc1", "outcome": "inactive"}
{"smiles": "O=C(OCCOCCO)c1ccccc1Nc1cccc(C(F)(F)F)c1", "outcome": "inactive"}
{"smiles": "Cc1ccc(C(=O)C(C)CN2CCCCC2)cc1", "note": "(centres undefined)", "outcome": "inactive"}
{"smiles": "COc1cc(OC)cc(OC)c1", "outcome": "inactive"}
{"smiles": "Cc1ccnc(NS(=O)(=O)c2ccc(N)cc2)n1", "outcome": "inactive"}
{"smiles": "CCN(CCCc1ccccc1)CCCc1ccccc1", "outcome": "inactive"}
{"smiles": "CCN(CC)CCOc1ccc(C(O)(Cc2ccc(Cl)cc2)c2ccc(C)cc2)cc1", "note": "(centres undefined)", "outcome": "inactive"}
{"smiles": "O=C1c2ccccc2C(=O)C1c1ccccc1", "outcome": "inactive"}
{"smiles": "O=C1[C@H]2CCCC[C@H]2C(=O)N1CCCCN1CCN(c2nsc3ccccc23)CC1", "outcome": "inactive"}
{"smiles": "O=C(Nc1ccc(Oc2ccc(Cl)cc2)c(Cl)c1)c1cc(I)cc(I)c1O", "outcome": "inactive"}
{"smiles": "CCCCCC=CCC=CCCCCCCCC(=O)OCC", "outcome": "inactive"}
{"smiles": "CC(=O)OCC(=O)NCCCOc1cccc(CN2CCCCC2)c1", "outcome": "inactive"}
{"smiles": "NCCCC[C@H](N[C@@H](CCc1ccccc1)C(=O)O)C(=O)N1CCC[C@H]1C(=O)O", "outcome": "inactive"}
{"smiles": "O=C(CCCN1CCC(O)(c2ccc(Br)cc2)CC1)c1ccc(F)cc1", "outcome": "inactive"}
{"smiles": "CC(O)C(=O)O", "note": "(centres undefined)", "outcome": "inactive"}
{"smiles": "Cc1c(C(C)C)c(=O)n(-c2ccccc2)n1C", "outcome": "inactive"}
{"smiles": "CCN1CCCC1=O", "outcome": "inactive"}
{"smiles": "COc1cc(C(=S)N2CCOCC2)cc(OC)c1OC", "outcome": "inactive"}
{"smiles": "CN1CCC(=C2c3ccccc3Sc3ccccc32)CC1", "outcome": "inactive"}
{"smiles": "CC(C)=CCC1C(=O)N(c2ccccc2)N(c2ccccc2)C1=O", "outcome": "inactive"}
{"smiles": "Cc1c(N(C)CS(=O)(=O)O)c(=O)n(-c2ccccc2)n1C", "outcome": "inactive"}
{"smiles": "COc1ccc(/C=C/C(=O)c2ccc(OC)cc2OC)cc1", "outcome": "inactive"}
{"smiles": "c1ccc(CNCCNCc2ccccc2)cc1", "outcome": "inactive"}
{"smiles": "Oc1ccc(Cl)c2cccnc12", "outcome": "inactive"}
{"smiles": "Cc1cccn2c(=O)c(-c3nnn[nH]3)cnc12", "outcome": "inactive"}
{"smiles": "CC(=O)N(O)CCCCCNC(=O)CCC(=O)N(O)CCCCCNC(=O)CCC(=O)N(O)CCCCCN", "outcome": "inactive"}
{"smiles": "CCN(CC)CCOC(=O)C(c1ccccc1)C1CCCCC1", "note": "(centres undefined)", "outcome": "inactive"}
